# In PubChem BioAssay (EPA / NIEHS):
# Results filed as inconclusive are left out. Calls of active or inactive are those of the source. Rule for the calls: active = hit-call score of the fitted dose curve at least 0.9, where 1 is the maximum; inconclusive = response in the unintended direction; inactive = score below 0.9.
# Columns and labels:
# [1] = target: rat Catechol-O-Methyl Transferase (COMT), Comt (gene 24267) (UniProt P22734); experiment: NVS_ENZ_rCOMT: NovaScreen (NVS) Enzymatic Assay for rat Catechol-O-Methyl Transferase (COMT) (AID 2283235)
# Sequence of rat Catechol-O-Methyl Transferase (COMT), Comt (gene 24267) (P22734 whole entry, looked up): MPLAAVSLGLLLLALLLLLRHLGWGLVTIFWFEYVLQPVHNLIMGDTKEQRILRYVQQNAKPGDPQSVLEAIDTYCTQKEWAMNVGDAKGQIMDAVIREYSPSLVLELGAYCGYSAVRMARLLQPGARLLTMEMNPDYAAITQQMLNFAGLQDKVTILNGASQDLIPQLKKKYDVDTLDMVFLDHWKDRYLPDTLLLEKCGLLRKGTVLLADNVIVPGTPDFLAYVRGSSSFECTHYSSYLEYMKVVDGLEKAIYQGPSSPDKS
# Method in brief: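 Cell-free enzyme activity with protein extracted from rat dorsal striatum, measured by HPLC with absorbance detection. Compounds screened at 25 uM in duplicate; actives then run in concentration-response up to 50 uM, loss of signal versus DMSO.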
# [2] = target: rat Monoamine Oxidase, MAO-B, Central (MAOBC), Maob (gene 25750) (UniProt P19643); experiment: NVS_ENZ_rMAOBC: NovaScreen (NVS) Enzymatic Assay for rat Monoamine Oxidase, MAO-B, Central (MAOBC) (AID 2283238)
# Sequence of rat Monoamine Oxidase, MAO-B, Central (MAOBC), Maob (gene 25750) (P19643 whole entry, looked up): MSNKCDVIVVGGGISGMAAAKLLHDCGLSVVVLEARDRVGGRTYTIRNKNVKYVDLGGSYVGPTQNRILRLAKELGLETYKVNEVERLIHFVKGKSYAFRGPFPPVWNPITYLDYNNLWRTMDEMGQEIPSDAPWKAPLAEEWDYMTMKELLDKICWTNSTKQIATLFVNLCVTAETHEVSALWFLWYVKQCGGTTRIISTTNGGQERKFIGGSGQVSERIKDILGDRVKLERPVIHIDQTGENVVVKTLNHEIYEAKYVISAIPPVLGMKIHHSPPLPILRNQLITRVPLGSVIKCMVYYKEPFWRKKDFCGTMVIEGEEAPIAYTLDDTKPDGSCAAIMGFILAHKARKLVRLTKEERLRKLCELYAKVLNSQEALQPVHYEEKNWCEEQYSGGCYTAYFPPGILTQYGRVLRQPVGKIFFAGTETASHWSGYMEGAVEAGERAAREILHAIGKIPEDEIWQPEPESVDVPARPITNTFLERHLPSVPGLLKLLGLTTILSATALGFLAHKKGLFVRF
# Method in brief: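 Compounds were first tested in duplicate at 25 uM against MAO-B from rat brain tissue; those passing the inhibition threshold were retested in concentration series up to 50 uM. Radiodetection by scintillation counting at 1.17 h, analysed against DMSO baseline.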
# [3] = target: rat Acetylcholinesterase (AChE), Ache (gene 83817) (UniProt P37136); experiment: NVS_ENZ_rAChE: NovaScreen (NVS) Enzymatic Assay for rat Acetylcholinesterase (AChE) (AID 2283233)
# Method in brief: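 Rat brain membrane acetylcholinesterase activity measured colorimetrically 0.33 h after compound addition, loss of signal relative to DMSO. Primary screen in duplicate at 25 uM; actives re-run as concentration-response with 50 uM top concentration.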
# [4] = target: rabbit Imidazoline 2 Central (I2C), CKB (gene 100009085) (UniProt P00567); experiment: NVS_ENZ_rabI2C: NovaScreen (NVS) Enzymatic Assay for rabbit Imidazoline 2 Central (I2C) (AID 2283228)
# Sequence of rabbit Imidazoline 2 Central (I2C), CKB (gene 100009085) (P00567 whole entry, looked up): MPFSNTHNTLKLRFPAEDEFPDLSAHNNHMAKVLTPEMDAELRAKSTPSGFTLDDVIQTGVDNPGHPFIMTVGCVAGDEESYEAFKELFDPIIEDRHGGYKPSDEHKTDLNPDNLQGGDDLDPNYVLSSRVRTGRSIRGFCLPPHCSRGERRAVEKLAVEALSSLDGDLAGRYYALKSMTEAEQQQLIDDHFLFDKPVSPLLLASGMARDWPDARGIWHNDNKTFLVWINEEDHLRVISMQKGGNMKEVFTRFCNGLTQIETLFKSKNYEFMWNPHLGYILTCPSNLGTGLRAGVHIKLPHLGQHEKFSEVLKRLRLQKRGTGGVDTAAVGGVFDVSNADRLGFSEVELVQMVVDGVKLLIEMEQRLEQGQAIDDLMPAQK
# Method in brief: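 Rabbit brain membranes, cell-free; readout by filter-based scintillation counting 1.5 hours after dosing, loss of signal vs DMSO. Initial duplicate test at 25 uM, then concentration-response with 50 uM top concentration.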
# [5] = target: rat Adenylate Cyclase, Forskolin Stimulated, Adcy5 (gene 64532) (UniProt Q04400); experiment: NVS_ENZ_rACFSKBinding: NovaScreen (NVS) Enzymatic Assay for rat Adenylate Cyclase, Forskolin Stimulated (AID 2283232)
# Method in brief: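 Rat forebrain membrane preparation, cell-free, read 1 h after dosing by filter-based scintillation counting. Primary screen in duplicate at 25 uM; actives (e.g. ≥30% inhibition) rerun in concentration-response up to 50 uM; fit versus DMSO.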
# [6] = target: sheep Cyclooxygenase-2 (Cox2), PTGS2 (gene 443460) (UniProt P79208); experiment: NVS_ENZ_oCOX2: NovaScreen (NVS) Enzymatic Assay for sheep Cyclooxygenase-2 (Cox2) (AID 2283231)
# Method in brief: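 Enzyme extracted from ovine placenta tested cell-free; activity read colorimetrically by absorbance 0.66 hour after dosing. Primary screen in duplicate at 25 uM; hits rerun as concentration series to 50 uM, loss of signal versus DMSO baseline.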
# [7] = target: sheep Cyclooxygenase-1 (Cox1), PTGS1 (gene 443551) (UniProt P05979); experiment: NVS_ENZ_oCOX1: NovaScreen (NVS) Enzymatic Assay for sheep Cyclooxygenase-1 (Cox1) (AID 2283239);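 note: actives reduce cyclooxygenase activity so potencies are for inhibitors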
# Sequence of sheep Cyclooxygenase-1 (Cox1), PTGS1 (gene 443551) (P05979 whole entry, looked up): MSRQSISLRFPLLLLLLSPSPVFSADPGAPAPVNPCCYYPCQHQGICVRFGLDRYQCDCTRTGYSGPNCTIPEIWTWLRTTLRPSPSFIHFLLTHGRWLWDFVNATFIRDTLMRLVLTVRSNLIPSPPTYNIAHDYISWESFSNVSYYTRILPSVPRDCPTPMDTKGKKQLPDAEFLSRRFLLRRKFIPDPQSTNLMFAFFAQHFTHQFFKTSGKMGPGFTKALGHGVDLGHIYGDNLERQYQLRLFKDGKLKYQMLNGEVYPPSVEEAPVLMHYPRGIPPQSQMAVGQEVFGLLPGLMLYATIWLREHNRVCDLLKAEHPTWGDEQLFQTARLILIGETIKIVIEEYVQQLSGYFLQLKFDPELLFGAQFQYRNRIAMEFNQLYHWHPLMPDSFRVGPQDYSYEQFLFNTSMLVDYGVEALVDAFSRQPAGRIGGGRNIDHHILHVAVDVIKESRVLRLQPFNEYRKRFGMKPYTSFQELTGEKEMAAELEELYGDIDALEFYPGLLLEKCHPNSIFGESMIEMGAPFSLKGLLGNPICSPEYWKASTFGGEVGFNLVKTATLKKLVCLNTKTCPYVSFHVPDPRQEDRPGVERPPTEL
# Method in brief: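 Ovine seminal vesicle extract; absorbance (colorimetric) enzyme read-out at 0.66 h post-dose. Primary: single conc 25 uM, duplicate. Follow-up: concentration series on actives. Activity = signal loss vs DMSO baseline.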
# [8] = target: human Sirtuin 3 (SIRT3), SIRT3 (gene 23410) (UniProt Q9NTG7); experiment: NVS_ENZ_hSIRT3: NovaScreen (NVS) Enzymatic Assay for human Sirtuin 3 (SIRT3) (AID 2283222)
# Method in brief: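 Cell-free enzyme assay with recombinant protein and fluorescent substrate, product separated by electrophoretic mobility shift; read 1 hour after dosing. Screened in duplicate at 25 uM, then singleton concentration-response up to 50 uM; loss of signal versus DMSO.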
# [9] = target: human Tropomyosin Receptor Kinase A (TRKA), NTRK1 (gene 4914) (UniProt P04629); experiment: NVS_ENZ_hTrkA: NovaScreen (NVS) Enzymatic Assay for human Tropomyosin Receptor Kinase A (TRKA) (AID 2283224)
# Method in brief: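 Recombinant human TrkA activity read after 1 h by fluorescence with electrophoretic mobility shift separating substrate and product. Primary screen in duplicate at 25 uM; actives were rerun in concentration-response up to 50 uM. Loss of signal versus DMSO.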
# [10] = target: human Vascular Endothelial Growth Factor Receptor 3 (VEGFR3), FLT4 (gene 2324) (UniProt P35916); experiment: NVS_ENZ_hVEGFR3: NovaScreen (NVS) Enzymatic Assay for human Vascular Endothelial Growth Factor Receptor 3 (VEGFR3) (AID 2283229)
# Method in brief: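 Cell-free recombinant VEGFR3 kinase reaction with fluorescent substrate, read 1 h after dosing by electrophoretic mobility shift separation of substrate and product. Single-concentration duplicate screen at 25 uM, then concentration-response up to 50 uM; loss of activity versus DMSO.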
# [11] = target: human Raf-1 Proto-Oncogene, serine/threonine Kinase (RAF1), RAF1 (gene 5894) (UniProt P04049); experiment: NVS_ENZ_hRAF1: NovaScreen (NVS) Enzymatic Assay for human Raf-1 Proto-Oncogene, serine/threonine Kinase (RAF1) (AID 2283216)
# Sequence of human Raf-1 Proto-Oncogene, serine/threonine Kinase (RAF1), RAF1 (gene 5894) (P04049 whole entry, looked up): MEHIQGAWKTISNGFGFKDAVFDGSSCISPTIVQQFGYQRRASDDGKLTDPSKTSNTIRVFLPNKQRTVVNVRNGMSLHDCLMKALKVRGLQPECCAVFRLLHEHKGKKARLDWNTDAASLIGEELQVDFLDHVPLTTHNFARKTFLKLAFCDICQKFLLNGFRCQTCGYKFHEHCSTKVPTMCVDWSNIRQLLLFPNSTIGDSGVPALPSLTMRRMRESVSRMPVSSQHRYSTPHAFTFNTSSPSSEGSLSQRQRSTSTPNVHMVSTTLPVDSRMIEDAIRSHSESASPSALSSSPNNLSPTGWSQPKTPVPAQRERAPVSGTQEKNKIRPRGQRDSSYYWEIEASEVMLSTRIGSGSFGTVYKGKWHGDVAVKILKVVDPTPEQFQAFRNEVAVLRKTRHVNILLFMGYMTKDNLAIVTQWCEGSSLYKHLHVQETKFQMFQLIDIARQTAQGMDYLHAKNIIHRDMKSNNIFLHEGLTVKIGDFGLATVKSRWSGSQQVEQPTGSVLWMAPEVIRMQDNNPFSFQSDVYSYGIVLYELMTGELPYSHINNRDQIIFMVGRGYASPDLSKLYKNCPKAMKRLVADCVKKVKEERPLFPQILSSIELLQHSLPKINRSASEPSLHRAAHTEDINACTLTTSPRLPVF
# Method in brief: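 Cell-free recombinant kinase with specific fluorescent substrate, product separated by electrophoretic mobility shift; read 1 h after dosing. Primary screen at 25 uM in duplicate; hits then run in concentration-response up to 50 uM, fitted as loss of signal versus DMSO.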
# [12] = target: human Tyrosine Protein Kinase Receptor Tie-2 (Tie2), TEK (gene 7010) (UniProt Q02763); experiment: NVS_ENZ_hTie2: NovaScreen (NVS) Enzymatic Assay for human Tyrosine Protein Kinase Receptor Tie-2 (Tie2) (AID 2283225)
# Sequence of human Tyrosine Protein Kinase Receptor Tie-2 (Tie2), TEK (gene 7010) (Q02763 whole entry, looked up): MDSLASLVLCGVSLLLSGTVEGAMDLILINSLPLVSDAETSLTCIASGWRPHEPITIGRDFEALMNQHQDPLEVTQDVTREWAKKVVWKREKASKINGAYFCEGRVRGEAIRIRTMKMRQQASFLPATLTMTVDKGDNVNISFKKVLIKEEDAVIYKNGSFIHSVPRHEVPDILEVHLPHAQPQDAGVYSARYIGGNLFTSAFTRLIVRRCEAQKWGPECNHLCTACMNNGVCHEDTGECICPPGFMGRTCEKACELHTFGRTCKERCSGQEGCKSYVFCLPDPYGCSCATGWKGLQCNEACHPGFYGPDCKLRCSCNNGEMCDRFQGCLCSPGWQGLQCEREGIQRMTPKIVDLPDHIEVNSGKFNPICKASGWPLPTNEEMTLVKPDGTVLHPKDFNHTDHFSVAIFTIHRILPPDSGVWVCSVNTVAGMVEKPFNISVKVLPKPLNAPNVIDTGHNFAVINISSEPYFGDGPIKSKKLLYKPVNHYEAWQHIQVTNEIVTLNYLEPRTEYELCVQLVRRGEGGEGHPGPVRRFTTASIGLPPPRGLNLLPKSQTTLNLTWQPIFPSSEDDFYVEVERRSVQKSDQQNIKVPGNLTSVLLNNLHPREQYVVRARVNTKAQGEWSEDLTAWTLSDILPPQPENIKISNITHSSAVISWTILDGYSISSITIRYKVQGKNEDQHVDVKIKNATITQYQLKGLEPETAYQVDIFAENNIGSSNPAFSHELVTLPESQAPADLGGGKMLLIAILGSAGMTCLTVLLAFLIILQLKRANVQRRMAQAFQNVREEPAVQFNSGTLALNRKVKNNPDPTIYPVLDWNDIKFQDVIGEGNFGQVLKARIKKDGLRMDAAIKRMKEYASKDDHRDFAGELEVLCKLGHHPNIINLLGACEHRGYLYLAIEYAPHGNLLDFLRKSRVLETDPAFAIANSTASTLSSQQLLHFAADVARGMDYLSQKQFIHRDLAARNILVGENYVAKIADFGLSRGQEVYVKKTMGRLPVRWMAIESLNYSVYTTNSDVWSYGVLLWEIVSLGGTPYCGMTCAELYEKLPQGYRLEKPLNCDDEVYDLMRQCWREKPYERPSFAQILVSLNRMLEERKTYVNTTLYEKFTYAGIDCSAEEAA
# Method in brief: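 Recombinant human Tie2 kinase activity was read cell-free by fluorescence with electrophoretic mobility shift, 1 hour after dosing. The screen used 25 uM in duplicate, then concentration-response up to 50 uM. Signal loss was scored against DMSO.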
# [13] = target: rat Constitutive Nitric Oxide Synthase (CNOS), Nos1 (gene 24598) (UniProt P29476); experiment: NVS_ENZ_rCNOS: NovaScreen (NVS) Enzymatic Assay for rat Constitutive Nitric Oxide Synthase (CNOS) (AID 2283236)
# Sequence of rat Constitutive Nitric Oxide Synthase (CNOS), Nos1 (gene 24598) (P29476 whole entry, looked up): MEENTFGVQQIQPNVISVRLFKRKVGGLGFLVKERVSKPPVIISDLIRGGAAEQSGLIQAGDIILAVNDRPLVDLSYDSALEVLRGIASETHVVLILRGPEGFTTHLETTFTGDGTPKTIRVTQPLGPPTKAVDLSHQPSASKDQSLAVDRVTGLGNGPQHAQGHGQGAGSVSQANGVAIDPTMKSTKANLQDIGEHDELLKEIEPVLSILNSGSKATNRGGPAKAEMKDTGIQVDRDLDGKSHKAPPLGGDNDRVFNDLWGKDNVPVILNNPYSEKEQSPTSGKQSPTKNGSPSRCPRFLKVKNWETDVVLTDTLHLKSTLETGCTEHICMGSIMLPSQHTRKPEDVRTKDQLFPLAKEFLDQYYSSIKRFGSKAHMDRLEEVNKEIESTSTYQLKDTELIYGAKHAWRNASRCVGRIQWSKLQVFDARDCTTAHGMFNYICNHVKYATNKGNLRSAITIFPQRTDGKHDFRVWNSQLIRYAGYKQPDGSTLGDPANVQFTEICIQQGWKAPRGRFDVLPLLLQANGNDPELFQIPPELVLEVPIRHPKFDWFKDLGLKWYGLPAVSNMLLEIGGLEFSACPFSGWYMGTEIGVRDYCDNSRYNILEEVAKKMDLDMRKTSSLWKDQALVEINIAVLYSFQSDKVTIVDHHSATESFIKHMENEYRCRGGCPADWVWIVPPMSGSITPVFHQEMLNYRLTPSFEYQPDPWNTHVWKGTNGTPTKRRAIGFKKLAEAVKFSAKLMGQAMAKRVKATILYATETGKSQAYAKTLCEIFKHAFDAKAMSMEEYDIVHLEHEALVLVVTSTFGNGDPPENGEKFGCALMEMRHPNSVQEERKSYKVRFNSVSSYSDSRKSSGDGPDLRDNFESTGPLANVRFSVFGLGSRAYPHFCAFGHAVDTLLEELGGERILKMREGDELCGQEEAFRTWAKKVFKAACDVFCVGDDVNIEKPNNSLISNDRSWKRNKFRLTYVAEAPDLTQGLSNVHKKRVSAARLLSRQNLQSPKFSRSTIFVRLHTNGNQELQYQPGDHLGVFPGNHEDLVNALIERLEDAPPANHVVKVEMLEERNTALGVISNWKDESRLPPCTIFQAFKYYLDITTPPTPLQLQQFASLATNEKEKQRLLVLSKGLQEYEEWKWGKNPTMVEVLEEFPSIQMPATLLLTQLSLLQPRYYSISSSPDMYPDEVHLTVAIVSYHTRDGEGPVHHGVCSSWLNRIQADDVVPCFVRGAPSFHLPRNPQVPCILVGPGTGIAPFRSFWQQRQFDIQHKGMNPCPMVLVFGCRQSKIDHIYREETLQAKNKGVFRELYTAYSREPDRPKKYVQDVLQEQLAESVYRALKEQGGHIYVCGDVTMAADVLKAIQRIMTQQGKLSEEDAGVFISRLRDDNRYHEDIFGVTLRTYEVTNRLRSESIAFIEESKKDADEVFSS
# Method in brief: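 Enzyme activity in rat brain membrane preparation, read 1 h after dosing by filter-based radiometric scintillation counting. Primary screen in duplicate at 25 uM; actives (e.g., ≥30% inhibition) then run in concentration-response up to 50 uM.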
# [14] = target: human Sirtuin 2 (SIRT2), SIRT2 (gene 22933) (UniProt Q8IXJ6); experiment: NVS_ENZ_hSIRT2: NovaScreen (NVS) Enzymatic Assay for human Sirtuin 2 (SIRT2) (AID 2283217)
# Method in brief: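 Cell-free recombinant human SIRT2, fluorescent substrate with product separated by electrophoretic mobility shift, 1 hr. Screened in duplicate at 25 uM; hits rerun singly in concentration-response up to 50 uM, relative to DMSO.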
# [15] = target: human Sirtuin 1 (SIRT1), SIRT1 (gene 23411) (UniProt Q96EB6); experiment: NVS_ENZ_hSIRT1: NovaScreen (NVS) Enzymatic Assay for human Sirtuin 1 (SIRT1) (AID 2283219)
# Method in brief: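 Cell-free recombinant SIRT1 with a fluorescent substrate; substrate and product separated by electrophoretic mobility shift and read by fluorescence intensity, 1 h after dosing. Primary screen at 25 uM in duplicate; hits re-run in concentration-response up to 50 uM, relative to DMSO.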
# [16] = test system: rat Monoamine Oxidase, MAO-A, Peripheral (MAOAP), gene 29253; experiment: NVS_ENZ_rMAOAP: NovaScreen (NVS) Enzymatic Assay for rat Monoamine Oxidase, MAO-A, Peripheral (MAOAP) (AID 2283237)
# Method in brief: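 Rat liver mitochondrial membranes served as the MAO-A source, with enzyme activity measured by radiometric scintillation counting 1.17 hours after dosing. Loss of signal was fitted against DMSO; primary screen used 25 uM in duplicate, follow-up used concentration series.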
# [17] = target: human SRC Proto-Oncogene, Non-receptor Tyrosine Kinase (SRC), SRC (gene 6714) (UniProt P12931); experiment: NVS_ENZ_hSRC: NovaScreen (NVS) Enzymatic Assay for human SRC Proto-Oncogene, Non-receptor Tyrosine Kinase (SRC) (AID 2283223)
# Method in brief: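 Cell-free kinase activity assay with fluorescent substrate, product separated by electrophoretic mobility shift, read 1 h after dosing. Duplicate single point at 25 uM, then concentration-response up to 50 uM; loss of signal versus DMSO.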
# [18] = target: human Vascular Endothelial Growth Factor Receptor 1 (VEGFR1), FLT1 (gene 2321) (UniProt P17948); experiment: NVS_ENZ_hVEGFR1: NovaScreen (NVS) Enzymatic Assay for human Vascular Endothelial Growth Factor Receptor 1 (VEGFR1) (AID 2283226)
# Method in brief: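 Cell-free assay of recombinant human VEGFR1 kinase with substrate, measured 1 h after dosing; fluorescence with electrophoretic mobility-shift separation of substrate and product, referenced to DMSO; primary screen at 25 uM in duplicate, actives then run in concentration series.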
# [19] = test system: bovine Angiotensin II Receptor Type 2 (AT2), gene 407157; experiment: NVS_GPCR_bAT2: NovaScreen (NVS) G Protein-Coupled Receptor Assay for bovine Angiotensin II Receptor Type 2 (AT2) (AID 2283240)
# Method in brief: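 Radioligand displacement on bovine cerebellar membranes, 1 hour incubation, filter-based scintillation counting; loss of signal vs DMSO. Duplicate single-point screen at 25 uM, then concentration-response to 50 uM maximum.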
compound,measurement,setting,value
CCOC(=O)CC(SP(=S)(OC)OC)C(=O)OCC (centres undefined),outcome,[1],inactive
same,outcome,[2],inactive
COP(=S)(OC)Oc1nc(Cl)c(Cl)cc1Cl,outcome,[3],inactive
same,outcome,[1],inactive
CCCCNC(=O)n1c(NC(=O)OC)nc2ccccc21,AC50,[4],14.2 µM (active)
same,outcome,[5],inactive
CON(C)C(=O)Nc1ccc(Cl)c(Cl)c1,outcome,[6],inactive
same,AC50,[2],16.1 µM (active) [middle of 4 runs]
same,outcome,[7],inactive
CC(C)(C)c1ccc(CSc2cnn(C(C)(C)C)c(=O)c2Cl)cc1,outcome,[2],inactive
same,outcome,[7],inactive
N#Cc1nn(-c2c(Cl)cc(C(F)(F)F)cc2Cl)c(N)c1S(=O)C(F)(F)F (centres undefined),outcome,[8],inactive
N#Cc1cc(Br)c(O)c(Br)c1,outcome,[9],inactive
same,outcome,[10],inactive
same,AC50,[1],0.677 µM (active)
CCON=C(CC)C1=C(O)CC(c2c(C)cc(C)cc2C)CC1=O (centres undefined),outcome,[11],inactive
CCCCOC(=O)c1ccccc1C(=O)OCCCC,outcome,[11],inactive
same,outcome,[12],inactive
same,outcome,[13],inactive
same,outcome,[7],inactive
O=C(O)c1nc(Cl)ccc1Cl,outcome,[11],inactive
CN(C)C(=S)SSC(=S)N(C)C,outcome,[14],inactive
same,AC50,[15],6.68 µM (active)
same,AC50,[5],6.85 µM (active)
same,outcome,[16],inactive
same,outcome,[7],inactive
Oc1ccccc1-c1ccccc1,AC50,[7],8.97 µM (active)
CCOP(=S)(OCC)SCn1c(=O)oc2cc(Cl)ccc21,outcome,[13],inactive
CC1=C(C(=O)Nc2ccccc2)SCCO1,outcome,[16],inactive
CC(Oc1ccc(Cl)cc1Cl)C(=O)O (centres undefined),outcome,[9],inactive
COc1nc(NC(C)C)nc(NC(C)C)n1,AC50,[2],1.29 µM (active)
CNC(=S)S,outcome,[17],inactive
same,outcome,[12],inactive
same,outcome,[4],inactive
same,outcome,[5],inactive
CCc1nn(C)c(C(=O)NCc2ccc(C(C)(C)C)cc2)c1Cl,outcome,[8],inactive
C#CCOS(=O)OC1CCCCC1Oc1ccc(C(C)(C)C)cc1 (centres undefined),AC50,[2],13.3 µM (active)
COc1cnc(OC)n2nc(NS(=O)(=O)c3c(OCC(F)F)cccc3C(F)(F)F)nc12,outcome,[18],inactive
COc1ccc(C(c2ccc(OC)cc2)C(Cl)(Cl)Cl)cc1,AC50,[2],25 µM (active)
Cc1ccc(-c2c(Cl)nc(C#N)n2S(=O)(=O)N(C)C)cc1,outcome,[12],inactive
same,AC50,[16],3.36 µM (active)
same,outcome,[19],inactive
CCCC1COC(Cn2cncn2)(c2ccc(Cl)cc2Cl)O1 (centres undefined),outcome,[17],inactive
COC(=O)N(OC)c1ccccc1COc1ccn(-c2ccc(Cl)cc2)n1,outcome,[1],inactive
